Hit rate of the full screen: of about 48,000 compounds, about 13,000 (27%) showed an effect of 50% or more. This is one part of the list.

This experiment concerns Wolbachia pipientis. Kind of experiment: Anti-Wolbachia Cell-Based Screen. The experiment is classed as functional. As to conditions: 5 µM. Also on record: scale not given: in the data most compounds retested in dose-response had high values.
As to `CCC[C@@H]1CN(Cc2nnc(-c3cccc(F)c3)o2)C[C@H]1NC(C)=O`, the “Percent Effect” value is listed as -4.818%.
For `Cc1ccsc1-c1nnc(C2CCN(Cc3ccc(F)cc3)CC2)o1`, the “Percent Effect” value is listed as -8.577%.
To `Cc1cc(C)n(C2CCCN(C(=O)Cn3ccc(=O)n(C)c3=O)C2)n1` (stereo not given) belongs 5.694%.
As to `O=C(NCCSCc1ccc(Br)s1)C1CCCN(c2cnccn2)C1` (stereo not given), the “Percent Effect” value stood at 1.609%.
As to `CC(NCc1ccc(F)cc1)c1ccc2[nH]c(=O)[nH]c2c1` (stereo not given), the “Percent Effect” value came out at 94.79%.
To `COC(=O)C(C)(C)NC(=O)c1cnc(C(C)(C)C)s1` belongs -1.472%; to `CC(C)COCCCNC(=O)NCC(O)c1cccc(F)c1` (stereo not given), 93.97%.
To `CC(C)N1CCC(CC(=O)NC[C@H]2CCc3ccccc3O2)CC1` belongs 10.1%.
The same measure for `Cc1cccc(-c2nccnc2C2CCCN(C)C2)c1C` (stereo not given): 89.85%; for `CN(Cc1cn2c(n1)CN(C1CCOC1)CC2)Cc1ccco1.O=C(O)C(F)(F)F.O=C(O)C(F)(F)F` (stereo not given): -12.79%.
As to `Cc1c(CN2CCc3[nH]cnc3C2C2CC2)[nH]c2ccc(F)cc12` (stereo not given), the “Percent Effect” value was 10.14%.
For the molecule `O=C1C(N2CC[C@@H](O)C2)CCCN1Cc1cccc(C(F)(F)F)c1` (stereo not given in full), the “Percent Effect” value stood at 107.1%.
As to `Cc1csc(N2CCCN(C(=O)c3cnns3)CC2)n1`, the “Percent Effect” value was 3.916%.
On to `Cc1cc(C)n(C2CCCN(C(=O)c3ccc(F)cc3F)C2)n1` (stereo not given), for which the “Percent Effect” value is listed as 0.0476%.
The same measure for `CN(C)CCn1c2c(ccc1=O)CCN(C(=O)c1ccoc1)CC2.O=C(O)C(F)(F)F`: 107.6%; for `O=C(c1cc2c(s1)CCC2)N1CCCCC1Cn1cccn1` (stereo not given): -2.201%; for `O=C(c1ncn2c1CNS(=O)(=O)c1ccccc1-2)N1CC=CC1`: -15.18%.
The same measure for `Cc1ccc2cc(C3(O)CCN(C)CC3)ccc2n1`: -2.467%; for `CC(C)C(=O)N1CCN(Cc2cc(-c3ccncc3)nn2C)CC1`: -9.87%.
To `CCn1c(C)nnc1SCCNC(=O)Cn1cnc2ccccc2c1=O` belongs 1.964%.
On to `COCCO[C@@H]1CCN(C(=O)c2ccc(C)o2)[C@@H]1Cc1cccnc1.O=C(O)C(F)(F)F`, for which the “Percent Effect” value is 18.38%.
The same measure for `O=C(Nc1ccc(F)c(Br)c1)N1CCCC1`: 7.891%.
To `COc1ccc(Cl)cc1C(=O)N1C[C@@H](NC(=O)N(C)C)[C@H](C(C)C)C1` belongs 96.11%; to `COC(=O)Cc1cccc(NC(=O)Cc2ccon2)c1`, 4.933%; to `NC(=O)C1CN(c2ccc3c(Cl)ccnc3c2F)CCO1` (stereo not given), -12.11%.
The same measure for `Cc1cc(N2CCC(N(C)C(=O)c3ccccc3)CC2)nc(C)n1`: -0.5132%; for `O=C(O)c1csc(S(=O)(=O)Nc2cccc(OC(F)F)c2)c1`: -1.91%; for `CNC(=O)CN1CCC(OCc2ccc(Cl)c(Cl)c2)CC1`: 83.56%.
Regarding `O[C@H]1CCN(CCCOc2ccccc2F)C[C@@]12CCCO2`, the “Percent Effect” value is listed as 90.29%.
The same measure for `O=C(c1cscn1)N1CCn2cnc(COCC3CC3)c2C1`: -4.402%.
As to `Cc1nc(N)cc(C2CCN2CCC(N)=O)n1` (stereo not given), the “Percent Effect” value was 67.17%.
To `Cn1cnnc1C1CCCN(C(=O)NCc2ccc3c(c2)OCO3)C1` (stereo not given) belongs -7.5%.
As for `O=C(NC1CCCNC1)c1cc(COc2cccc(C(F)(F)F)c2)[nH]n1` (stereo not given), the “Percent Effect” value is listed as 2.713%.
As for `CCN(Cc1csc(CS(C)(=O)=O)n1)c1cccc(CO)c1`, the “Percent Effect” value is 6.548%.
To `COc1ccccc1CN1C[C@@H](F)[C@@H](OCc2nc3cnccc3[nH]2)C1` belongs -3.752%.
On to `COc1ccc(CCNC(=O)NCC(O)c2cccc(F)c2)cc1` (stereo not given), for which the “Percent Effect” value is listed as 127.5%.
The same measure for `O=S(=O)(N1CCOCC1)N1CCOC(CCc2ccccc2)C1` (stereo not given): -18.19%; for `CCOCCN1CCN(c2ccc(C#N)cn2)CC1`: 109.9%; for `CNC(=O)NC(=O)CN(C)C(c1cccnc1)c1ccc(F)cc1F` (stereo not given): -23.22%.
`COc1ccc(C2CCCN2C(=O)NCCNc2ncccn2)cc1` (stereo not given): the “Percent Effect” value was -12.53%.
To `CCOCCn1nc(C)cc1C(=O)N1CC[C@](C)(O)[C@H](C)C1` belongs -22.18%.
Take `CCCNC(=O)c1cc(-c2ccn(C(C)C)n2)n2ccccc12`: the “Percent Effect” value is recorded as -14.06%.
The same measure for `CC(C)C[C@@H]1N[C@H](C(=O)NC2CCOCC2)Cc2c[nH]c3cccc1c23`: -3.699%; for `O=C(NCCCn1cncn1)NCC(c1ccccc1)N1CCCC1` (stereo not given): 9.834%; for `CCNc1cc2c(nn1)CCN(C(=O)c1cccc3c1OCCO3)C2`: 1.992%.
For `CN(C(=O)CCNC(=O)C1COc2ccccc21)c1ccccc1` (stereo not given), the “Percent Effect” value was 1.32%.
On to `NC(=O)NC(CC(=O)NCCc1cccc(F)c1)c1cccs1` (stereo not given), for which the “Percent Effect” value is recorded as 2.392%.
Take `COCCN1C(=O)CC[C@]12CC[C@@H](NCc1nccs1)CC2.O=C(O)C(F)(F)F`: the “Percent Effect” value is on record as -1.329%.
The same measure for `OCCOc1ccc(NCc2cccc3[nH]ccc23)cn1`: 0.765%.
The same measure for `O=C(NCCC1=CCCCC1)c1ccc(-n2cccc2)nc1`: 122.4%; for `CCc1nc(C2CCCN(c3ncccn3)C2)no1` (stereo not given): 22.68%.
To `Cc1ccn(CC(=O)N2CC[C@@H](c3ccc4ccccc4c3)[C@H](O)C2)n1` belongs 0.6829%.
In the case of `Cc1cc(CN2CCN(S(=O)(=O)c3c(C)c(Cl)cc(C)c3Cl)CC2)on1`, the “Percent Effect” value was 85.02%.
Regarding `Cc1cc(C(=O)N2CCN(Cn3cc(Cl)cn3)CC2)c(C)o1`, the “Percent Effect” value is 0.3754%.
In the case of `c1ccc(CN2CCOC3(CCCN(c4nccs4)C3)C2)cc1` (stereo not given), the “Percent Effect” value is recorded as -0.1767%.
Consider `CCOC(=O)N1CC(=O)N(Cc2ccc(OC)cc2)CC(O)C1` (stereo not given), for which the “Percent Effect” value is 85.47%.
On to `CCc1nc(C)c(C(=O)N(C)Cc2cnc3ccccn23)o1`, for which the “Percent Effect” value is given as -30.87%.
With `C=C(C)COc1cccc(C(=O)NC(C)c2nnn[nH]2)c1` (stereo not given), the “Percent Effect” value is 104.4%.
Turning to `Cc1nn(C)c(C)c1C1CCCN1C(=O)CCc1cscn1` (stereo not given), the “Percent Effect” value is reported as -3.183%.
To `Cn1cc(-c2cnc(-c3ccnn3C)nc2)cc1C(=O)NC1CC1` belongs 95.89%; to `Cc1cc(C(=O)NCC2CCCO2)c(C)n1-c1cccnc1` (stereo not given), -0.4746%.
With `COCc1cnc2n1CCN(C1CCCC1)C2C.O=C(O)C(F)(F)F` (stereo not given), the “Percent Effect” value came out at 11.21%.
On to `COc1ccc(Cn2ccnc2)cc1F`, for which the “Percent Effect” value came to 137.9%.
Regarding `Cc1cnc(CN2CCN(C(C)c3nc(C)no3)CC2)cn1` (stereo not given), the “Percent Effect” value is 31.99%.
For `CN1C[C@@H]2CN(Cc3ccsc3)CCC[C@]2(C(=O)O)C1.O=C(O)C(F)(F)F.O=C(O)C(F)(F)F`, the “Percent Effect” value was 3.355%.
The same measure for `Cn1cccc1C(=O)N[C@@H]1CN(Cc2cccs2)[C@@H]2COC[C@@H]21.O=C(O)C(F)(F)F`: -0.8834%; for `CCn1nc2c(cc1=O)CN(CC(=O)Nc1nccs1)CC2`: -22.28%.
For the molecule `CC(C)(C)N1CC(C(=O)N2CCN(CCn3cccc3)CC2)CC1=O` (stereo not given), the “Percent Effect” value is reported as -2.783%.
As for `CSCc1ccc(N2CCC(C(O)CC(C)C)CC2)nc1` (stereo not given), the “Percent Effect” value was -3.23%.
Consider `Cc1nn(C)c2nc(N(CCN(C)C)CC3CCCO3)sc12` (stereo not given), for which the “Percent Effect” value is on record as 2.651%.
Turning to `CCNC(=O)CCC(=O)N1CCC(Oc2cc(C)ccc2C)CC1`, the “Percent Effect” value worked out at 108%.
The same measure for `O=C(c1cccnc1)N1CCN2C(=O)N(Cc3ccc(F)cc3)C[C@H]2C1`: 2.014%; for `Cc1ccccc1CNC(=O)N1C[C@H]2C[C@H](C(=O)N3CCCC3)[C@@H](C1)O2`: 2.79%.
With `Cc1ncsc1CCC(=O)NCc1cc2n(n1)CCNC2`, the “Percent Effect” value came to -3.955%.
On to `CN(C)c1ncc(NC(=O)N2CCC(CN3CCCC3)C2)cn1` (stereo not given), for which the “Percent Effect” value was 8.781%.
The same measure for `O=C(c1ccc2c(c1)CCCC2)N1CCOCC1c1ncon1` (stereo not given): 4.25%; for `CC(C)CN1Cc2c(C(=O)NC3CC3)ncn2-c2ccccc2S1(=O)=O`: 24.74%.
To `Cc1cc(CN[C@@H](C)C(N)=O)c(C)s1` belongs 8.124%.
As for `COc1cc(OC)cc(C(=O)N(C)Cc2nnc3ccccn23)c1`, the “Percent Effect” value amounted to 132.8%.
With `CC(NC(=O)N(C)CCCOc1ccc(F)cc1)c1nncn1C` (stereo not given), the “Percent Effect” value is listed as 8.721%.
To `CC(C)c1ocnc1C(=O)NC(c1nnc2n1CCNCC2)C(C)C` (stereo not given) belongs 15.04%.
Regarding `COC(=O)N1CCCC(NC(=O)NCc2csc(C)n2)C1` (stereo not given), the “Percent Effect” value is given as -0.338%.
To `CCOc1nc2cnccc2n(CC(=O)NCCc2ccccc2)c1=O` belongs 107.7%; to `Cc1ccccc1OCCN(C)Cc1noc(CC(C)C)n1`, -23.34%.
To `CCc1cnc(N2C[C@H]3C[C@H](C(=O)NC4CCC4)[C@@H](C2)O3)nc1` belongs -0.2357%; to `Cc1ccccc1CC1(CO)CCCN(c2ncccc2C#N)C1` (stereo not given), 0.9317%.
As to `Cc1ccc(S(=O)(=O)NC(=O)CCOCc2ccccc2)s1`, the “Percent Effect” value is given as 4.537%.
For the molecule `Cn1cc(CNC2CC3(CCN(CC4CC4)CC3)c3ccccc32)cn1.O=C(O)C(F)(F)F.O=C(O)C(F)(F)F.O=C(O)C(F)(F)F` (stereo not given), the “Percent Effect” value is on record as -14.88%.
Regarding `CCc1ncc(C(=O)N2CCC(O)(CN3CCOCC3)C(C)(C)C2)cn1` (stereo not given), the “Percent Effect” value was 21.42%.
The same measure for `Cc1cnc(C(C)(C)NC(=O)NCc2ccc(C#N)cc2F)s1`: -5.008%.
To `Cc1nccn1C1CCCN(C(=O)Cc2cn3ccccc3n2)C1` (stereo not given) belongs 129.5%; to `Cc1nc2c(c(C)c1CC(=O)Nc1cccc(C#N)c1)c(=O)[nH]n2C`, -6.097%; to `Cc1nc(NC(=O)COCC(F)(F)F)ccc1Br`, 2.547%.
On to `Cc1ccc(OCC2CCCN(CC3CCOCC3)C2)cc1` (stereo not given), for which the “Percent Effect” value amounted to -21.59%.
For the molecule `COCCC(=O)N1CCC(c2nc(O)cc(-c3ccncc3)n2)C1` (stereo not given), the “Percent Effect” value stood at 95%.
The same measure for `O=C(NCc1ccco1)[C@H]1C[C@H]2OCC[C@H]2N(S(=O)(=O)C2CC2)C1`: -11.11%; for `CC(C)OCCNC(=O)C1CCC(=O)N(C2CCCC2)C1` (stereo not given): -13.5%.
To `COCC(=O)N1CCCC(c2nc(N(C)C)ncc2-c2ccccc2)C1` (stereo not given) belongs 96.39%.
To `CN1CCOC(C(=O)Nc2nc(-c3ccc(Cl)cc3)n[nH]2)C1` (stereo not given) belongs -7.364%; to `CCc1cc(CNC(=O)Nc2cc(F)ccc2N2CCCCC2)on1`, -38%; to `Cc1[nH]nc(CCC(=O)N2CCc3c(nc[nH]c3=O)C2)c1C`, 104.7%.
Turning to `CCc1nn(C)c(Cl)c1CN1CCC(Cc2nncn2C)CC1`, the “Percent Effect” value was determined as 1.908%.
`CCn1cc(C(=O)NCc2csc(Br)c2)cn1`: the “Percent Effect” value was -5.042%.
To `CNC(=O)[C@@H]1C[C@@H]2CCN(Cc3ccoc3)C[C@H]2O1` belongs 103.1%; to `CC(C)Cc1cc(NC(=O)c2ccc3[nH]nnc3c2)n(C)n1`, -17.03%.

For the origin of these results see ChEMBL document CHEMBL3988442, “University of Dundee, Small-Polar-MMV Screening Library” (2021).
